This note sets out measurements from PubChem BioAssay (NCI).

SMILES strings stand for the structures. This is part of a sample that, as a whole, favours compounds with a hit. Of some 83,000 tested, about 20% had one in any assay.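 In brief: 96-well plates, 48 h treatment, single concentration, percent growth endpoint.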 Unmarked numbers belong to inactive results. Active and inactive are the calls of the source. How the source made its calls: active means growth percent below 10; inactive means the rest.

Test systems include SR leukemia; RPMI-8226 leukemia; OVCAR-8 ovarian; OVCAR-5 ovarian; OVCAR-4 ovarian; SK-OV-3 ovarian; OVCAR-3 ovarian; HS 578T breast; NCI/ADR-RES ovarian; T-47D breast; BT-549 breast; MDA-MB-435 melanoma; SW-620 colon; MCF7 breast; HCT-116 colon; KM12 colon; HCC-2998 colon; IGROV1 ovarian.
Common to all, as to assay: NCI-60 one-dose screen, 48 h (100 = growth as untreated, 0 = no growth, -100 = all killed)
Conditions in all cases: 10 µM

In the case of `C[C@H](NC(=O)[C@@H]1CSSC[C@@H](NC(=O)Cc2nc3ccccc3cc2O)C(=O)NCC(=O)N1C)c1ccccc1`, the growth in the assay on SR leukemia was -3.15% (active); with RPMI-8226 leukemia, 87.2%; with OVCAR-8 ovarian, 95.2%; in the assay on OVCAR-5 ovarian it was 104%; in the assay on OVCAR-4 ovarian, 63.6%; with SK-OV-3 ovarian it was 88.4%. Also, the growth was 99% in the assay on OVCAR-3 ovarian; 94.2% in the assay with HS 578T breast; 101% in the assay with NCI/ADR-RES ovarian; 77.1% in the assay on T-47D breast; 83.8% in the assay on BT-549 breast; 70.7% in the assay with MDA-MB-435 melanoma. In addition, the growth is 94% in the assay on SW-620 colon, 51.7% with MCF7 breast, 44.7% in the assay on HCT-116 colon and 56% with KM12 colon.

Turning to `CCOC(=O)Nc1ccc2c(c1)C(=O)N(CC)c1ccccc1O2`, the growth in the assay with SR leukemia is 8.37% (active); in the assay on RPMI-8226 leukemia, 12.4%; with OVCAR-8 ovarian, 7.22% (active); in the assay on OVCAR-5 ovarian, 74%; in the assay with OVCAR-4 ovarian, 43.7%; in the assay on SK-OV-3 ovarian, 23.2%. Moreover, the growth is -7.48% (active) with OVCAR-3 ovarian; 46% with HS 578T breast; 8.14% (active) with NCI/ADR-RES ovarian; 73.4% in the assay with T-47D breast; 26.2% in the assay on BT-549 breast; -17.1% (active) with MDA-MB-435 melanoma. The growth in the assay on SW-620 colon is 32.7%; in the assay on MCF7 breast, 14.2%; with HCT-116 colon, 9.54% (active); with HCC-2998 colon, 18.2%; in the assay with KM12 colon, 14.7%.

Consider `O=c1[nH]c(=O)n(C2C[C@@H](O)[C@@H](CO)O2)cc1F` (some centres undefined), for which the growth in the assay with SR leukemia is 25.9%; in the assay on RPMI-8226 leukemia, 59.2%; in the assay with OVCAR-8 ovarian, 30.2%; with OVCAR-4 ovarian, 39%; in the assay on SK-OV-3 ovarian it was 43.6%; in the assay on IGROV1 ovarian, 43.1%. The growth in the assay with OVCAR-3 ovarian is 30.5%; with HS 578T breast it was 60.8%; with NCI/ADR-RES ovarian, 29.6%; with T-47D breast, 54.3%; in the assay on BT-549 breast, 1.4% (active); with MDA-MB-435 melanoma, 37.1%. Further, the growth is 55.9% in the assay with SW-620 colon; 20.7% in the assay with MCF7 breast; 16.8% with HCT-116 colon; -6.77% (active) in the assay with HCC-2998 colon; 33.4% in the assay on KM12 colon.

For `COc1cc(Nc2ccnc(N3CCN(c4ccnc5cc(Cl)ccc45)CC3)n2)cc(OC)c1`, the growth with SR leukemia is -17% (active); in the assay on RPMI-8226 leukemia it was -27.6% (active); in the assay on OVCAR-8 ovarian it was 1.09% (active); in the assay on OVCAR-5 ovarian, 30.8%; in the assay with OVCAR-4 ovarian, 30.4%; in the assay with SK-OV-3 ovarian it was 6.6% (active). Moreover, the growth with OVCAR-3 ovarian is 15%; in the assay on HS 578T breast, 24.6%; with NCI/ADR-RES ovarian, 7.19% (active); with T-47D breast it was -16.6% (active); in the assay on BT-549 breast, -4.01% (active); in the assay with SW-620 colon, 11%. Also, the growth is 0.585% (active) in the assay with MCF7 breast, 5.15% (active) in the assay with HCT-116 colon, 9.25% (active) in the assay with HCC-2998 colon and 8.26% (active) in the assay with KM12 colon.

In the case of `Cn1c([N+](=O)[O-])cnc1C=C1C(=O)c2ccccc2C1=O`, the growth was 7.25% (active) in the assay with SR leukemia; 40.6% in the assay on RPMI-8226 leukemia; 7.11% (active) in the assay with OVCAR-8 ovarian; 61.3% in the assay with OVCAR-5 ovarian; 56.8% in the assay with OVCAR-4 ovarian; 54% in the assay on SK-OV-3 ovarian. In addition, the growth in the assay on OVCAR-3 ovarian was 38.1%; in the assay with HS 578T breast, 26.4%; in the assay with NCI/ADR-RES ovarian it was 44.5%; with T-47D breast it was 65.4%; in the assay on BT-549 breast, 25%; in the assay on MDA-MB-435 melanoma it was 11.8%. Further, the growth is 29% in the assay on SW-620 colon; 37.8% in the assay on MCF7 breast; 20.7% with HCT-116 colon; 88.2% in the assay on HCC-2998 colon; 68.3% in the assay with KM12 colon.

`S=C(Cc1ccc(-c2ccccc2)cc1)N1CCOCC1`: the growth in the assay on SR leukemia is 101%; with RPMI-8226 leukemia it was 96.5%; in the assay with OVCAR-8 ovarian it was 102%; with OVCAR-4 ovarian, 101%; in the assay with SK-OV-3 ovarian, 102%; in the assay on IGROV1 ovarian, 113%. Further, the growth is 104% with OVCAR-3 ovarian; 97.8% in the assay with HS 578T breast; 103% in the assay on NCI/ADR-RES ovarian; 85.5% in the assay on T-47D breast; 96.6% in the assay with BT-549 breast; 98.6% in the assay with MDA-MB-435 melanoma. Moreover, the growth with SW-620 colon was 103%; in the assay on MCF7 breast, 95.3%; in the assay with HCT-116 colon, 98.6%; with HCC-2998 colon, 103%; in the assay with KM12 colon, 99.3%.

With `COc1ccc2nc(NC(=O)Nc3c(F)cccc3F)sc2c1`, the growth with SR leukemia is 92%; with RPMI-8226 leukemia, 87.6%; in the assay on OVCAR-8 ovarian, 98.9%; in the assay on OVCAR-5 ovarian, 108%; with OVCAR-4 ovarian it was 99.6%; in the assay on SK-OV-3 ovarian, 114%. For the same molecule, the growth was 118% in the assay on OVCAR-3 ovarian; 117% in the assay with HS 578T breast; 105% in the assay with NCI/ADR-RES ovarian; 106% with T-47D breast; 99% with MDA-MB-435 melanoma; 105% in the assay on SW-620 colon. Also, the growth in the assay with MCF7 breast was 95.6%; with HCT-116 colon, 102%; with HCC-2998 colon, 102%; with KM12 colon it was 112%.

For the molecule `COC(=O)[C@]12CC[C@@H](C)[C@H](C)[C@@H]1C1=CC[C@@H]3[C@@]4(C)CC(=O)[C@H](O)[C@@]5(C)COC(=C45)C[C@@]3(C)[C@]1(C)CC2`, the growth in the assay on SR leukemia was -31.7% (active); in the assay on RPMI-8226 leukemia, -32% (active); in the assay with OVCAR-8 ovarian, -45.2% (active); in the assay on OVCAR-5 ovarian, -40.4% (active); with OVCAR-4 ovarian it was -85.3% (active); in the assay with SK-OV-3 ovarian, -68.3% (active). Further, the growth with OVCAR-3 ovarian was -84.7% (active); in the assay on HS 578T breast it was -5.08% (active); in the assay on NCI/ADR-RES ovarian, -59.7% (active); in the assay on T-47D breast, -37.3% (active); in the assay with BT-549 breast, -61.7% (active); in the assay with MDA-MB-435 melanoma it was -27.6% (active). In addition, the growth with SW-620 colon is -60% (active); in the assay with MCF7 breast it was -45.8% (active); in the assay with HCT-116 colon it was -76.2% (active); in the assay with HCC-2998 colon it was -88.1% (active); in the assay on KM12 colon it was -64.1% (active).

Regarding `Nc1c(C(=O)Nc2ccccc2F)sc2nc3c(cc12)C(=O)CCC3`, the growth was 36.7% in the assay with SR leukemia; 52% with RPMI-8226 leukemia; 58.6% in the assay with OVCAR-8 ovarian; 71.1% in the assay on OVCAR-5 ovarian; 13.6% in the assay on SK-OV-3 ovarian; 16.8% in the assay with OVCAR-3 ovarian. Further, the growth is 37.2% with HS 578T breast; -4.39% (active) with NCI/ADR-RES ovarian; 40.2% with T-47D breast; 59.8% in the assay on BT-549 breast; -25.9% (active) with MDA-MB-435 melanoma; 30% in the assay on SW-620 colon. For the same molecule, the growth with MCF7 breast was 22.9%; with HCT-116 colon, 32%; in the assay on HCC-2998 colon, 43.8%; in the assay with KM12 colon, 24.6%.
